# Source: PubChem BioAssay (NCI)
# This is part of a sample that, as a whole, favours compounds with a hit. Of some 83,000 tested, about 20% had one in any assay.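 Results are percent growth after 48 hours of single-concentration exposure. 100 means growth as in untreated cells, lower positive values show inhibition; negative values down to -100 show cell death.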 Unmarked numbers belong to inactive results. The source made the active and inactive calls.
# Tested on: NCI-H226 lung
# Experiment: NCI-60 one-dose screen, 48 h (100 = growth as untreated, 0 = no growth, -100 = all killed)
# Details: 10 µM unless noted
# Protocol: Growth inhibition of the NCI-H226 human Non-Small Cell Lung tumor cell line is measured as a screen for anti-cancer activity. Cells are grown in 96 well plates and exposed to the test compound for 48 hours. Compounds are tested at a single concentration, which is 10^-5 M for most compounds. The reported endpoint is percent growth (GI% or GIPRCNT), where numbers from 0 - 100% represent growth inhibition, and numbers from -100% - 0 represent cell death. For example, a value of 40 represents 60% growth inhibition. A value of 0 means no net growth occurred over the course of the experiment. A value of -40 indicates 40% of cells at the beginning of the experiment died by the end of the experiment. A value of -100 means all cells are dead at the end of the experiment.
# NCI-60 Human Tumor Cell Lines Screen was performed using the standard one-dose NCI protocol, which is described in more detail at https://dtp.cancer.gov/discovery_development/nci-60/default.htm.
# Compounds with GIPRCNT values below 10 were considered active. Activity score was based on GIPRCNT using the following formula: […]
# Score is 0 for GIPRCNT values of 100 or above, 50 for GIPRCNT values of 0, and 100 for GIPRCNT values of -100.
row,SMILES,growth
1,CC[C@H](CC[C@@H](C)[C@H]1CC[C@H]2[C@@H]3CC=C4C[C@@H](OCCc5nn[nH]n5)CC[C@]4(C)[C@H]3CC[C@]12C)C(C)C,110%
2,COc1ccc(Cn2nc(-c3cc(OC)c(OC)c(OC)c3)c3c2CCc2cnoc2-3)cc1OC,84.5%
3,CCC(C)C(N)C(=O)NNc1n[nH]c(=S)n1N (stereo not given),101%
4,Cc1ccc(S(=O)(=O)Nc2ccc(Cl)cc2)cc1,96.6%
5,Clc1ccc(C2CC(c3cccc(Nc4ccncc4)c3)=NN2c2cc(Cl)cc(Cl)c2)cc1 (stereo not given),88.7%
6,Clc1ccc2c(c1)c(-c1ccccc1)nc1nncn12,114%
7,CCn1ccnc1C(=O)/C=C/c1ccc(CC(=O)Nc2ccc(F)cc2)cc1,87.4%
8,CCOC(=O)c1ccc(Nc2ccnc(SCC(=O)c3ccc(C#N)cc3)n2)cc1,61.4%
9,O=C(N/N=C/c1cccc(O)c1)c1ccccc1Nc1cccc(C(F)(F)F)c1,76.7%
10,COc1ccc(CNCCN2C(=O)c3ccc4c5c(ccc(c35)C2=O)C(=O)N(CCNCc2ccc(OC)cc2)C4=O)cc1,-63.7% (active)
11,NC(=S)N/N=C/c1ccc(OC(=O)COc2cc(Cl)c(Cl)cc2Cl)cn1,84.6%
12,C=C(C)[C@@H]1CC[C@]2(CO)CC[C@]3(C)[C@H](CC[C@@H]4[C@@]5(C)CCCNC(C)(C)[C@@H]5CC[C@]43C)[C@@H]12,84.4%
13,Clc1ccc(N2N=C(c3cccc(Nc4ccncc4)c3)CC2c2ccc3c(c2)OCO3)cc1 (stereo not given),82.5%
14,FCc1nc2nc(Cl)c(Cl)nc2[nH]1,104%
15,CCCC1C(C(=O)OCC)=C(N)Oc2cc(O)ccc21 (stereo not given),78.9%
16,COC(=O)N[C@H]1CCc2cc(OC)c(OC)c(OC)c2-c2ccc(SC)c(=O)cc21,-3.52% (active)
17,CS(=O)(=O)OCCN(CCOS(C)(=O)=O)c1ccc(/C=N/Nc2ccc([N+](=O)[O-])cc2[N+](=O)[O-])cc1,81.4%
18,Cn1c(COC(=O)N2CCCCC2)nc2c(N3CCOCC3)nc(-c3ccccc3)nc21,-60.8% (active)
19,Cc1cn(-c2cc(C(=O)Nc3cccc(C#Cc4cccc5[nH]nc(N)c45)c3)cc(C(F)(F)F)c2)cn1,33.1%
20,COc1ccc(Cc2nc3cc(OC)c(OC)cc3c(=O)[nH]2)cc1,98%

row,SMILES,growth
1,CC(=O)O[C@H]1CC[C@@]2(C)[C@@H](CC[C@@H]3[C@@H]2CC[C@@]2(C)[C@H]3CC[C@]2(O)C(C)=O)C1,89.8%
2,CCOC(=O)c1cnc2c(cnn2CC)c1NN=C(C)C,86.6%
3,O=C(N/N=C/c1ccc(F)cc1)c1ccccc1Nc1cccc(C(F)(F)F)c1,95.8%
4,O=C(CN1CCOCC1)Nc1ccc2ncnc(Nc3ccc(Oc4cccc(F)c4)c(Cl)c3)c2c1,89.8%
5,CC(C)Cc1ccc(C(C)C(=O)NCc2ccc(Cn3c(=O)sn(-c4ccc(Cl)cc4)c3=O)cc2)cc1 (stereo not given),82.6%
6,CCCCCCCCCCCCC1CCC/C=C\CCC(=O)O1 (stereo not given),100%
7,COc1cccc(C(Cc2ccccc2)Nc2ccccc2)c1OC (stereo not given),91.3%
8,O=S(=O)(NCCCNc1nccc(-c2c(-c3ccc(F)c(O)c3)nc3sccn23)n1)c1ccc(F)cc1,11%
9,COc1ccc(/C=N/NC(=O)c2cccc3cc[nH]c23)cc1O,90.4%
10,Clc1nc(Cl)c2ncn(CC3(Cn4cnc5c(Cl)nc(Cl)nc54)COC3)c2n1,-81.3% (active)
11,O=C(Nc1cccc(Cl)c1)c1cc(Cl)ccc1O,-2.52% (active)
12,O=c1[nH]c(=O)[nH]c(=S)[nH]1,97.9%
13,COc1cc(NCC(O)CN(CC(C)C)CC(C)C)c2nc(C)ccc2c1 (stereo not given),88.5%
14,CCCCCCCCOC(=O)c1ccc(O)c(OC)c1,88.5%
15,COc1ccc(C(O)c2cc3c(N)c(C(=O)Nc4ccccc4)sc3nc2C)cc1 (stereo not given),51.1%
16,COc1ccc(C(O)c2cc3c(N)c(C(=O)Nc4ccc(Br)cc4)sc3nc2C)cc1 (stereo not given),42.4%
17,N#CSCC1CC(O)(c2ccccc2)C(c2ccccc2)C(c2ccc(F)cc2)O1 (stereo not given),63.1%
18,CC(=O)[C@@H]1CC[C@]2(C(=O)n3ccnc3)CC[C@]3(C)[C@H](CC[C@@H]4[C@@]5(C)Cc6c([nH]c7ccccc67)C(C)(C)[C@@H]5CC[C@]43C)[C@@H]12,76.3%
19,CC(=O)NCCCS(=O)(=O)O,119%
20,NC(=O)C1(N2CCCCC2)CCN(CCCC(=O)c2ccc(F)cc2)CC1,43.7%
